Dicer processing = blocks human Dicer maturation of pre-miR-21; z-score at 25 µM; cat-ELCCA pre-miR-21 Dicer processing, chemiluminescence; stronger effect = higher value; Q9UPY3; hit rate 6% among 47,000; AID 1347074; in the data active = z-score above about 3, passing the limit was not always enough;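 also: higher signal means more uncleaved substrate so more Dicer inhibition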
Of the large screens only hits and unclear results are named; the others gave an inactive call. This is one part of a sample in which hits are shown more often than they occur.

Cc1nc(S(=O)(=O)Nc2ccc(S(=O)(=O)N3CCOCC3)cc2)cn1C	none
C/C(O)=C(\N=O)C(=O)Nc1ccccc1	none
COc1cc(/C=N/NC(=S)N/N=C/c2ccc(O)c(OC)c2)ccc1O	Dicer processing 3.9
CN(CCOC(=O)c1ccc([N+](=O)[O-])cc1)c1ncc(C(F)(F)F)cc1Cl	none
CC(C)(C(=O)Nc1ccccc1)S(=O)(=O)c1ccc(C(F)(F)F)cn1	none
CSc1nnc(NCc2cccc(Cl)c2)s1	none
CSc1ccc(CN2CCN(S(=O)(=O)c3ccc(C)cc3)CC2)cc1	none
Cc1ccc(/C=C/c2onc(C)c2[N+](=O)[O-])o1	none
O=S(=O)(c1ccc2ccccc2c1)N1CCN(C2CCN(Cc3ccccc3)CC2)CC1	Dicer processing 3.2
CCN1C(=O)C2(/C(=C(/O)c3ccc4c(c3)CC(C)O4)C(=O)C(=O)N2CCCN(C)C)c2ccccc21 (stereo not given)	Dicer processing 4.3
Cc1nn(-c2ccccc2)c2[nH]c(=O)c(C#N)c(-c3ccccc3)c12	none
CC(C)(C)c1[nH]nc2c1C(c1ccc(Cl)cc1)C(C#N)=C(N)O2 (stereo not given)	none
O=C(Nc1ccccc1N1CCOCC1)c1ccnc(N2CCC(O)(c3ccc(Cl)cc3)CC2)c1	none
COc1ccc(-c2noc(Cc3ccc(C)cc3)n2)cc1	none
O=C(NCc1ccc(S(=O)(=O)Nc2ccc3c(c2)OCCO3)s1)c1ccc(Cl)cc1	none
Cc1ccc(C2Nn3c(C)nnc3SC2C(=O)Nc2cc(C)cc(C)c2)cc1 (stereo not given)	none
Cc1ccc2oc(=O)n(Cc3ccc(F)cc3)c2c1	none
Cc1nn(-c2cc(C(F)(F)F)ccc2Cl)c(=O)c2noc(C)c12	none
COc1ccc(S(=O)(=O)Nc2nnc(C(C)C)s2)cc1	none
Cc1ccc(Cl)c(OCC(O)Cn2cnc3ccccc32)c1 (stereo not given)	none
Cc1cc(NC(=S)NN)ccc1Br	Dicer processing 4.1
CC1=C(C#N)C(c2cccc(F)c2)C2=C(CCCC2=O)N1 (stereo not given)	Dicer processing 4.7
O=C1C2C3c4ccccc4C(c4ccccc43)C2C(=O)N1c1ccc(F)cc1 (stereo not given)	none
O=C(CN1CCN(CCCc2c[nH]c3ccc(F)cc23)CC1)c1ccc(F)cc1	none
CCOc1ccc(-n2nc3cc(C)c(N)cc3n2)cc1	Dicer processing 4.6
N#C/C(=C\c1c(F)cccc1Cl)C(=O)Nc1ccc(F)c(Cl)c1	none
COc1ccc(O)c(C2=NN3C(C2)c2cccc(OC)c2OC3c2cccc(F)c2)c1 (stereo not given)	none
CC(C)(C)c1ccc(N=C(C#N)C2=C(O)c3ccccc3C2=O)cc1	Dicer processing 3.1
O=S(=O)(NNc1c(Cl)cccc1Cl)c1cc(C(F)(F)F)cc(C(F)(F)F)c1	none
CC(=O)/C(=C\Nc1nc(C)cc(C)n1)S(=O)(=O)c1ccc(Cl)cc1	none
Cc1cc2n(n1)C(c1ccc(N3CCCC3)cc1)Nc1ccccc1-2 (stereo not given)	Dicer processing 4.5
COc1c(Cl)cc(Cl)cc1-c1csc(NC(=O)C(Cl)(Cl)Cl)n1	none
CCOC(=O)NNC(=S)NC(C)CC (stereo not given)	none
N#C/C(=C\NC1CCN(Cc2ccccc2)CC1)S(=O)(=O)c1ccc(Cl)cc1	none
CCOC(=O)c1[nH]c(C)c(CC)c1C	Dicer processing 4.3
NN/C(N)=N/C(N)=Nc1ccccc1F	none
O=c1[nH]c(=O)n(Cc2ccccc2)c2nc[nH]c12	none
CCCCOC(=O)C(C)Oc1ccc2c(=O)c(Oc3ccccc3Br)coc2c1 (stereo not given)	none
COc1ccccc1-c1nnc(SCc2ccccc2Cl)o1	none
O=[N+]([O-])c1cccc(C2=NNC(O)(C(F)(F)F)C2)c1 (stereo not given)	none
CSc1cccc(NC(=S)/N=C/N(C)C)c1	none
O=[N+]([O-])c1ccc(Oc2ccc(Cl)cc2Cl)cc1C(F)(F)F	none
CC(C)(C)NC(=S)N/N=C/c1ccccc1Cl	none
CC1(C)CC(=O)C2=C(C1)c1c(ccc3ccccc13)NC2c1cccc(O)c1 (stereo not given)	none
Cc1cc(Cl)ccc1NC(=S)NN	Dicer processing 3.4
COC(=O)c1cc(-c2ccc(Cl)cc2)no1	none
CCc1nnc(NC(=O)c2ccc3nsnc3c2)s1	none
COc1cc(C2c3c(oc4ccc(Cl)cc4c3=O)C(=O)N2Cc2ccccc2)ccc1O (stereo not given)	none
CS(=O)(=O)N1N=C(c2ccccc2O)CC1c1cn(-c2ccccc2)nc1-c1ccccc1 (stereo not given)	none
C=CCN(C(=O)c1cccc(Cl)c1)c1ccccc1C(=O)NCC(=O)OCC	none
Cn1c(-c2ccc(Cl)cc2)cnc1NCc1ccc(F)cc1F	Dicer processing 3.3
N/C(=N\NS(=O)(=O)c1cc(C(F)(F)F)cc(C(F)(F)F)c1)c1ccccn1	none
NC(N)=NC(N)=Nc1ccc(I)cc1	none
CCSc1nccc(C(F)(F)F)c1C(=O)N(CC)c1c(C)cccc1C	none
CC1CCc2c(sc3[nH]c(=O)n(-c4ccccc4)c(=O)c23)C1 (stereo not given)	none
O=C(O)/C=C/C(=O)Nc1ccc(-n2nc(C(F)(F)F)cc2C(F)(F)F)cc1	none
Fc1ccc(C2=NN(C(=S)NCc3ccccc3)CCC2)cc1	none
O=C(Nc1cccc(Cl)c1)c1nn2c(C(F)(F)F)cc(-c3ccco3)nc2c1Cl	Dicer processing 4
CC1CCc2c(sc3nnn(CC(=O)OC(C)C)c(=O)c23)C1 (stereo not given)	none
Cc1ccc2nc(Cc3ccc(N)cc3)oc2c1	none

Assay outcomes from PubChem.
